# Source: PubChem BioAssay
# The other results are listed elsewhere or left out. Active and inactive are the calls of the source.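 How the source made its calls, unless noted: active means mean inhibition of the triplicate above the hit cutoff set for the earlier primary screen (cut at about 25% in these data); inactive means the rest.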
# Columns and labels:
# [1] = biological target: Platelet-activating factor acetylhydrolase (Homo sapiens) (UniProt Q13093); experiment: pPAFAH (PLA2G7) enzyme inhibitors, confirmation, biochemical, fluorescence polarization, human (AID 463230); settings: recombinant pPAFAH, FP-Rh probe fluorescence polarization; at 3.39 µM; active compounds read high;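 further: 0% = enzyme with DMSO and 100% = wells lacking pPAFAH enzyme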
# Chain of Platelet-activating factor acetylhydrolase (Homo sapiens) (Q13093 whole entry, looked up): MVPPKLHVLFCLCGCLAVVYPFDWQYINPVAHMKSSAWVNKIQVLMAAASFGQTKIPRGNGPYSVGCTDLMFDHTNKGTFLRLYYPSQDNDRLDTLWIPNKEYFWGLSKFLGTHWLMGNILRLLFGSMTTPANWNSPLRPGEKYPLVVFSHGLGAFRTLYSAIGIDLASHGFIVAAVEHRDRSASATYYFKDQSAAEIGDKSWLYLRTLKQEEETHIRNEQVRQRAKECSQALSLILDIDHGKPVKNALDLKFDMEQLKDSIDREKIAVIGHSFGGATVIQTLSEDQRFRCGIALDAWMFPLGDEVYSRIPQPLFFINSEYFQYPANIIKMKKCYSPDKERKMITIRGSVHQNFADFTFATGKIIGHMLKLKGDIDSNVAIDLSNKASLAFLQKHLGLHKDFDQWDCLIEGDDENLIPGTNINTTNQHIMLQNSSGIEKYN
# [2] = biological target: Insulin-degrading enzyme (Homo sapiens) (UniProt P14735); experiment: human IDE inhibitors in live cells, confirmation, fluorescence polarization, HEK cells, FAbetaB substrate (AID 435028;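 active means mean inhibition across triplicate wells above the cutoff set by the earlier primary insulin-degrading enzyme screen, cut at about 16% in these data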;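 further: 0% = DMSO wells and 100% = 60 µM reference IDE inhibitor Ii1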); settings: FAbetaB cleavage, at 5.59 µM, active compounds read high
# Chain of Insulin-degrading enzyme (Homo sapiens) (P14735 whole entry, looked up): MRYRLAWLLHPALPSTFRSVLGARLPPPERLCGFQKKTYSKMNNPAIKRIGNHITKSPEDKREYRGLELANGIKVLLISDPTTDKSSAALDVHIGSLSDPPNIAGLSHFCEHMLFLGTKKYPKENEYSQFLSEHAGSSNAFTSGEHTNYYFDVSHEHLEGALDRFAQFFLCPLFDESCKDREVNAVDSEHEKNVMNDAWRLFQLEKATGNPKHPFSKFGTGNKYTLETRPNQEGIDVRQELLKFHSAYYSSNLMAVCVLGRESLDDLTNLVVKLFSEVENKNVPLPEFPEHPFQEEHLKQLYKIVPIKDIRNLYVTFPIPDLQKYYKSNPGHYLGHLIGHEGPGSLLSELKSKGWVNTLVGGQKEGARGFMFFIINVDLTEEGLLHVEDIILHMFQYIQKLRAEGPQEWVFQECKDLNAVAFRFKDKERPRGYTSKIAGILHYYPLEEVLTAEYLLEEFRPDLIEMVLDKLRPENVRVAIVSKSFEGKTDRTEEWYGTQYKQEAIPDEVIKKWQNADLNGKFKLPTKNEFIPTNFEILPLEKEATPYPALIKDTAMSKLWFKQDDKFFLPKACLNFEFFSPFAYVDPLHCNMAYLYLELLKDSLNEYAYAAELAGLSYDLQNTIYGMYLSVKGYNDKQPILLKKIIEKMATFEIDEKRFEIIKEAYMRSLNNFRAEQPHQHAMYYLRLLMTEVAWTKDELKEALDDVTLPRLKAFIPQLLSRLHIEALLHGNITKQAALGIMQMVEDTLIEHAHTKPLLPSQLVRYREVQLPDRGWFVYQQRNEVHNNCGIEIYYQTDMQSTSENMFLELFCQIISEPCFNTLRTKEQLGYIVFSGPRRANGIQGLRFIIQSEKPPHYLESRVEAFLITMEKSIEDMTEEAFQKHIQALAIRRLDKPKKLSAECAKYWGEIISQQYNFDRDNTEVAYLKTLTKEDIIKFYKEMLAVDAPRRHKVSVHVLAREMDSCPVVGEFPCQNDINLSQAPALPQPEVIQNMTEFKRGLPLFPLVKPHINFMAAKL
# [3] = cytotoxicity in HEK cells, cytotoxicity control for IDE inhibitor project, cell-based, luminescence (AID 449730; in the data active means inhibition above about 22%;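 further: 0% = vehicle wells and 100% = reference cytotoxic drug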); settings: HEK293 cytotoxicity, ATP luminescence; at 5.59 µM; active compounds read high
# [4] = biological target: Serine protease HTRA1 (Homo sapiens) (UniProt Q92743); experiment: HTRA1 protease inhibitors, retest, confirmation, biochemical, fluorescence polarization (AID 540248;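 active means mean inhibition over three repeats above a set limit taken from the earlier primary screen, cut at about 37% in these data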;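 further: 0% = HTRA1 with DMSO and 100% = wells lacking HTRA1; inhibitors block probe binding so polarization drops and inhibition rises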); settings: recombinant HTRA1, FP-rhodamine activity-based probe, at 5.96 µM, active compounds read high
# [5] = biological target: (Lyso)-N-acylphosphatidylethanolamine lipase (Mus musculus) (UniProt Q8VD66); experiment: ABHD4 inhibitors, retest, confirmation, biochemical, fluorescence polarization, mouse (AID 720658;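 active means mean inhibition across replicates above the hit cutoff set in the primary screen, cut at about 30% in these data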;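 further: 0% = wild-type ABHD4 with DMSO and 100% = catalytically dead S159A mutant with DMSO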); settings: purified mABHD4, FP-Rh probe fluorescence polarization; at 8.92 µM; active compounds read high
# Chain of (Lyso)-N-acylphosphatidylethanolamine lipase (Mus musculus) (Q8VD66 whole entry, looked up, the tested form may be a part): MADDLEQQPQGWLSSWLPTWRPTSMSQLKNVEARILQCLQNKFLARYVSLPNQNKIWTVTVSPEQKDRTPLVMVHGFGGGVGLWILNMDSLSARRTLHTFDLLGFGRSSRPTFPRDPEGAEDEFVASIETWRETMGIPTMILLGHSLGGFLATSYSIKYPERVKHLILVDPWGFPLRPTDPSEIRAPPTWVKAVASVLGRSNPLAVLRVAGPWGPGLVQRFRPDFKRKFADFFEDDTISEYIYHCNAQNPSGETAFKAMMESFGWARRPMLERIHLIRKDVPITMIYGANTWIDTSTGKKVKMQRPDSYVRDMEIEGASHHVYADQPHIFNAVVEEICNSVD
# [6] = biological target: Oxysterols receptor LXR-beta (Homo sapiens) (UniProt P55055); experiment: LXR agonists, Gal4 luciferase reporter, confirmation, counter-screen for hcDAF-12 agonist project, cell-based, luminescence, HEK293, H. contortus campaign (AID 743027;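 active means mean percent activation of the reporter above a cutoff set as the average over tested compounds plus their standard deviation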); settings: HEK293 Gal4-LXR tk-luc reporter, 24 h, at 6.8 µM, active compounds read high, normalized: DMSO 0%, positive control 100%
# Chain of Oxysterols receptor LXR-beta (Homo sapiens) (P55055 whole entry, looked up, the tested form may be a part): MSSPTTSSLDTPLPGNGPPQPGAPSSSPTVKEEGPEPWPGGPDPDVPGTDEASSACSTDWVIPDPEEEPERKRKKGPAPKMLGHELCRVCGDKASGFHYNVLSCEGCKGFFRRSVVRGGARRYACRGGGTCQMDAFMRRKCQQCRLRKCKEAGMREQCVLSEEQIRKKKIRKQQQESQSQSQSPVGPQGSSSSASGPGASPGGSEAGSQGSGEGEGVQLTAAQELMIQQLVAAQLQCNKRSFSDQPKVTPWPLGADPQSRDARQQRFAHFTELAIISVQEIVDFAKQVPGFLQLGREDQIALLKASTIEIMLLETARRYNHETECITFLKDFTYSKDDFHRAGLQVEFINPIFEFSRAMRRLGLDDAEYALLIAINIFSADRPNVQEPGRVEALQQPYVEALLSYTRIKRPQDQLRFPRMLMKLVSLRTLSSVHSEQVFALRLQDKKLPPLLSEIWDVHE
# [7] = system: Nuclear hormone receptor DAF-12 (Haemonchus contortus); experiment: H. contortus DAF-12 receptor agonists, confirmation, cell-based, luminescence, HEK293, lit1-tk-luc, triplicate (AID 743032;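 active means mean activation across triplicate tests above the threshold derived from the earlier primary screen, cut at about 5.5% in these data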;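 further: 0% = DMSO only wells and 100% = 3 µM Δ7-dafachronic acid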); settings: HEK293 hcDAF-12 lit1-tk-luc reporter, at 6.8 µM, active compounds read high, % of Δ7-dafachronic acid response
# [8] = system: DAF-12 nuclear receptor (Heterodera glycines), GAL4-LBD fusion; experiment: H. glycines DAF-12 receptor agonists, confirmation, cell-based, luminescence, HEK293, GAL4-LBD fusion (AID 743050;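 active means mean activation over triplicate wells above the hit cutoff derived from the earlier primary screen, cut at about 11% in these data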;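 further: 0% = DMSO low control and 100% = 2 mM sodium butyrate high control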); settings: HEK293 GAL4-hgDAF12 luciferase reporter, agonist mode; at 6.8 µM; active compounds read high; percent of butyrate response
# [9] = biological target: Oxysterols receptor LXR-beta (Homo sapiens) (UniProt P55055); experiment: LXR agonists, Gal4 luciferase reporter, confirmation, counter-screen for hgDAF-12 agonist project, cell-based, luminescence, HEK293, H. glycines campaign (AID 743051;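 active means mean activation of the triplicate above a set limit carried over from the primary screen, none filed active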); settings: 24 h, at 6.8 µM, active compounds read high
# [10] = biological target: Protein-arginine deiminase type-4 (Homo sapiens) (UniProt Q9UM07); experiment: human PAD4 inhibitors, confirmation, biochemical, fluorescence polarization (AID 488796;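 active means mean inhibition across replicates above the hit cutoff set by the earlier primary screen, cut at about 15% in these data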;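 further: inhibitors block active-site labeling by the probe so polarization falls; 0% = PAD4 with probe and DMSO and 100% = probe without PAD4 enzyme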); settings: recombinant PAD4, RCA probe fluorescence polarization; at 6.36 µM; active compounds read high
# Chain of Protein-arginine deiminase type-4 (Homo sapiens) (Q9UM07 whole entry, looked up): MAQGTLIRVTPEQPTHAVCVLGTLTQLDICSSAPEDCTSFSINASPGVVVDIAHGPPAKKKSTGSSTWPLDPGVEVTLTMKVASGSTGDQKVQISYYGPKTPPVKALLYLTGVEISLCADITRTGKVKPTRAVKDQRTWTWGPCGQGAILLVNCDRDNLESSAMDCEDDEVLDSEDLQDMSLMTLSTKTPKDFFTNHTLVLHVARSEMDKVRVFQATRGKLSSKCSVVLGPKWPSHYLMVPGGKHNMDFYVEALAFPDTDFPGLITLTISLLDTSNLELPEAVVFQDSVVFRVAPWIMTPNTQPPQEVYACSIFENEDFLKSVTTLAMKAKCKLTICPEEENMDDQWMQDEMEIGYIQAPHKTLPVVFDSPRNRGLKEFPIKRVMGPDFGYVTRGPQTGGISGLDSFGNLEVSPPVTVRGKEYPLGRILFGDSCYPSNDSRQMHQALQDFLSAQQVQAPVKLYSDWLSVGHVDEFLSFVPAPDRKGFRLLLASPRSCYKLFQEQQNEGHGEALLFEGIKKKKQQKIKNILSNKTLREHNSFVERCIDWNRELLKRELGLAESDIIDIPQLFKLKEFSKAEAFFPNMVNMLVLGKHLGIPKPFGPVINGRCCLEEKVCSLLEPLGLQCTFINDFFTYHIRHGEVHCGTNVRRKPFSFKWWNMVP
# [11] = StAR promoter reporter inhibitors, counter-screen for LRH-1 inverse agonist project, cell-based, luminescence, high throughput (AID 651611; in the data active means inhibition above about 28%); settings: StAR promoter luciferase reporter counterscreen, at 3.6 µM, active compounds read high
# [12] = biological target: Nuclear receptor subfamily 5 group A member 2 (Homo sapiens) (UniProt O00482); experiment: LRH-1 (NR5A2) inverse agonists, retest, confirmation, cell-based, luminescence (AID 651613; in the data active means inhibition above about 42%;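 further: HEK293T cells co-transfected with LRH-1 and StAR promoter luciferase reporter; 0% = vehicle wells and 100% = parental cells lacking receptor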); settings: cell-based LRH-1 luciferase reporter, inverse agonism; at 3.6 µM; active compounds read high
# Chain of Nuclear receptor subfamily 5 group A member 2 (Homo sapiens) (O00482 whole entry, looked up): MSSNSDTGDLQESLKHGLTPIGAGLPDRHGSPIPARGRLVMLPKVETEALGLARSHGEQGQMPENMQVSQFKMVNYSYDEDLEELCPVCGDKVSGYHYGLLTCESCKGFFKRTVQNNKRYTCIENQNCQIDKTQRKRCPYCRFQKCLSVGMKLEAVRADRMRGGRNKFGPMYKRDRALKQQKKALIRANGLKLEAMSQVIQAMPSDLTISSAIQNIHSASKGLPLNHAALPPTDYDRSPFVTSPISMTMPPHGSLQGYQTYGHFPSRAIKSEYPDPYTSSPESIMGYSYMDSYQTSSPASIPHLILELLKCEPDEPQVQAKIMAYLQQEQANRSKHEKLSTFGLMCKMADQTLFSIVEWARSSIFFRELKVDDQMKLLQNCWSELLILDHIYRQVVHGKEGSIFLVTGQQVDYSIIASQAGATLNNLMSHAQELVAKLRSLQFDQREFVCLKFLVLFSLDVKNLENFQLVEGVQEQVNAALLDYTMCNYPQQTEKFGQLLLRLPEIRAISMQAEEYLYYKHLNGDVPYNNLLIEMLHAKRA
# [13] = biological target: Steroidogenic factor 1 (Homo sapiens) (UniProt Q13285); experiment: SF1 (NR5A1) inverse agonists, counter-screen for LRH-1 inverse agonist project, cell-based, luminescence, high throughput (AID 651614; in the data active means inhibition above about 44%;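 further: cells cotransfected with StAR promoter reporter and SF1 expression vector; 0% = vehicle on cells with receptor and 100% = vehicle on cells lacking receptor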); settings: cell-based SF1 luciferase reporter, at 3.6 µM, active compounds read high
# [14] = VP16 transactivation reporter inhibitors, counter-screen for LRH-1 inverse agonist project, cell-based, luminescence, high throughput (AID 651615; in the data active means inhibition above about 33%); settings: Gal4-VP16 luciferase reporter cells, at 3.6 µM, active compounds read high
# [15] = system: transactivating tegument protein VP16 (Human herpesvirus 1); experiment: VP16 transactivation reporter inhibitors, counter-screen for SRC2 inhibitor project, cell-based, luminescence, single concentration (AID 652007; in the data active means inhibition above about 36%); settings: cell-based VP16 transactivation luciferase reporter, at 8.9 µM, active compounds read high
# [16] = biological target: Nuclear receptor coactivator 2 (Homo sapiens) (UniProt Q15596); experiment: SRC2 coactivator transcriptional activity inhibitors, confirmation, cell-based, luminescence, HEK293, triplicate (AID 652008;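 active means mean inhibition above 46.5%, the solvent-only control mean plus 3 SD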;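 further: 0% = DMSO-treated cells and 100% = Gossypol at 36 µM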); settings: HEK293 GAL4-SRC2 luciferase reporter, at 8.9 µM, active compounds read high
# Chain of Nuclear receptor coactivator 2 (Homo sapiens) (Q15596 whole entry, looked up, the tested form may be a part): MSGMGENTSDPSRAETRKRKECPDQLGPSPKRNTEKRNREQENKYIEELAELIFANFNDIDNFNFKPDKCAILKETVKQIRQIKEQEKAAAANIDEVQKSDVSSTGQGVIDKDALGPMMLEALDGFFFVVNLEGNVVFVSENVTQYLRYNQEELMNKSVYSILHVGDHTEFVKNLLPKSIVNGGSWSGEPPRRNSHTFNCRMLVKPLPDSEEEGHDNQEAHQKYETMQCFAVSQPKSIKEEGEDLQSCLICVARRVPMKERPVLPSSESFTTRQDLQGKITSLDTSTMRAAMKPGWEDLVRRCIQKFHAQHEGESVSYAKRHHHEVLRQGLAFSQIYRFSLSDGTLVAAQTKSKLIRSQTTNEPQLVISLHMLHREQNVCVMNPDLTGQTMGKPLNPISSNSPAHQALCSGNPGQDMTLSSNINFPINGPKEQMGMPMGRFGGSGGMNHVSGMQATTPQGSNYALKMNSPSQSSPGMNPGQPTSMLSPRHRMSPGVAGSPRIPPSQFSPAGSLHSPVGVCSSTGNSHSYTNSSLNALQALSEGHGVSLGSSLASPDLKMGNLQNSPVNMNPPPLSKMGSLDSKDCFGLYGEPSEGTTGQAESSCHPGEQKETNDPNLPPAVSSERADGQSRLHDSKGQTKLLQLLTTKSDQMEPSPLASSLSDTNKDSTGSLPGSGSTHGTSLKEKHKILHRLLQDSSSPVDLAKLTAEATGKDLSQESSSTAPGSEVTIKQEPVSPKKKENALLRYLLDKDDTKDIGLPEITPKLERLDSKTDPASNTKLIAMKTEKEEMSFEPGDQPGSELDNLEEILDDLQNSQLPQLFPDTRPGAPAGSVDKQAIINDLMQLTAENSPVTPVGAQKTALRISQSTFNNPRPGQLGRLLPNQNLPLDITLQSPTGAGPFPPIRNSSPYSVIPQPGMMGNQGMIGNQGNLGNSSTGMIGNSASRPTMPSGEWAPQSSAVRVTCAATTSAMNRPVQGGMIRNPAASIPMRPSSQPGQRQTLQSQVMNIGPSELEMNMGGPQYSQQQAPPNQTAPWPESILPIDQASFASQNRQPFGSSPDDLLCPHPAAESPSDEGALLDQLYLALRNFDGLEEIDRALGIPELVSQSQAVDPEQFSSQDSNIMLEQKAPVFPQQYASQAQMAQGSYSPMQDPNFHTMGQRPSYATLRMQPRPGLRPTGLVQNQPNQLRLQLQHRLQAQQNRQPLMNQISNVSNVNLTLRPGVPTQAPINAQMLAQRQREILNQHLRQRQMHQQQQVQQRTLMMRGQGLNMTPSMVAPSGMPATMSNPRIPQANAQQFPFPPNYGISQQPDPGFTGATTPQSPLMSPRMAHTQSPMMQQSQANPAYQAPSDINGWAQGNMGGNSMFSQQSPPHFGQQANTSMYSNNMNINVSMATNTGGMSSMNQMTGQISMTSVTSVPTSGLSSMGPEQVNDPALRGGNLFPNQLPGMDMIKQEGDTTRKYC
# [17] = compounds interfering with TAMRA-BSA probe, counter-screen for TCR-CD3 interaction inhibitor project, biochemical, fluorescence, TAMRA-labeled BSA (AID 652035; in the data active means inhibition above about 23%;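 further: 0% = buffer low control and 100% = reference high control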); settings: TAMRA-labeled BSA probe fluorescence counterscreen; at 9.4 µM; active compounds read high
# [18] = system: T-cell receptor (TCR)-CD3 interaction, human; experiment: TCR-CD3 interaction inhibitors, retest, confirmation, biochemical, fluorescence, TAMRA-labeled TCR probe (AID 652036; in the data active means inhibition above about 19%); settings: TAMRA-labeled TCR probe fluorescence binding assay; at 9.4 µM; active compounds read high
structure (smiles),measurement,setting,value
COc1cc(C2CC(=O)N3CN(Cc4ccccc4)CSC3=C2C#N)ccc1OCc1ccccc1 (stereo unspecified),inhibition,[1],14.2% (inactive)
CCOc1ccc(NS(=O)(=O)c2ccc(C(=O)NCC(c3ccccc3OC)N3CCCC3)cc2)cc1 (stereo unspecified),inhibition,[1],45.4% (active)
N#C/C(=C\c1ccc(O)c(O)c1)C(=O)NCc1ccccc1,inhibition,[2],43.1% (active)
same,inhibition,[3],6.24% (inactive)
same,inhibition,[4],84.8% (active)
same,inhibition,[5],30.8% (active)
CC(=O)N1CCN(C(=O)c2cc(-c3ccc(C)o3)nc3ccccc23)CC1,inhibition,[1],5.07% (inactive)
Cc1ccc(-n2c(C)cc(/C=C(\C#N)C(=O)NCC3CCCO3)c2C)cc1 (stereo unspecified),inhibition,[1],63.7% (active)
Oc1ccc(N=Nc2nccs2)c(O)c1,inhibition,[1],5.09% (inactive)
CC1CCCCC1NC(=O)COC(=O)Cc1ccc(Cl)cc1 (stereo unspecified),inhibition,[1],22.3% (inactive)
Cc1ccc(S(=O)(=O)NCc2csc(C)n2)c(C)c1,inhibition,[1],2.33% (inactive)
N#CC1=C(N)Oc2c(sc3ccccc23)C1c1ccco1 (stereo unspecified),inhibition,[2],55.6% (active)
same,inhibition,[3],39.4% (active)
same,activation,[6],-0.13% (inactive)
same,activation,[7],1.83% (inactive)
CCc1ccc(CN(C)C(=O)CCc2nnc(-c3ccc(-c4ccccc4)cc3)o2)nc1,inhibition,[1],11.8% (inactive)
O=C(N/N=C/c1cccnc1)c1cc2ccccc2cc1O,inhibition,[1],5.94% (inactive)
same,inhibition,[4],13.8% (inactive)
CCCCC(=O)Nc1ccc2c(c1)C(=O)NC2=O,inhibition,[1],4.81% (inactive)
O=C(O)C(c1ccccc1)N1C(=O)/C(=C\c2ccc(-c3cccc(Cl)c3)o2)SC1=S (stereo unspecified),inhibition,[1],55.4% (active)
COCC(C)NC(=O)c1ccc(-n2nc(C(F)(F)F)cc2-c2cccs2)cc1 (stereo unspecified),inhibition,[1],23.6% (inactive)
COc1ccc(C(=O)NC(=S)Nc2ccccc2N2CCN(S(C)(=O)=O)CC2)cc1OC,inhibition,[1],-1.51% (inactive)
Cc1cc(C(=O)CSc2nc(N)cc(=O)[nH]2)c(C)n1-c1cccc(F)c1,inhibition,[1],51.8% (active)
O=C(CCC1CCCCC1)Nc1cc(C(F)(F)F)ccc1N1CCOCC1,inhibition,[1],6.87% (inactive)
Cc1ccc(-c2noc(CSc3nnc(-c4ccncc4)n3-c3ccc(F)cc3)n2)cc1,inhibition,[1],1.52% (inactive)
COc1ccc(N=C(C)c2sc3ccccc3c2O)cc1,inhibition,[2],56.1% (active)
same,inhibition,[3],15.2% (inactive)
same,activation,[8],18.6% (active)
same,activation,[9],0.76% (inactive)
O=C(NCC1CCCO1)c1cc2c([nH]c3ccccc32)c(-c2ccc(F)cc2)n1 (stereo unspecified),inhibition,[10],64.8% (active)
same,inhibition,[11],50.5% (active)
same,inhibition,[12],41.6% (active)
same,inhibition,[13],50.1% (active)
same,inhibition,[14],27.2% (inactive)
C=CCN(C(=O)Nc1ccc2oc(C)nc2c1)c1ccccc1,inhibition,[10],-3.81% (inactive)
Cc1ccn2cc(-c3nonc3C)cc2c1,inhibition,[10],6.98% (inactive)
CC(=O)Oc1cccc(N2C(=O)CC(Nc3ccc(N4CCOCC4)cc3)C2=O)c1 (stereo unspecified),inhibition,[10],-1.36% (inactive)
Cc1cc(O)ccc1-c1cnc2ccccc2n1,inhibition,[10],29.1% (active)
CCOc1[nH]n(-c2ccc(Cl)cc2)c(=O)c1C=Nc1ccc(O)cc1,inhibition,[10],6.04% (inactive)
same,inhibition,[5],-0.05% (inactive)
O=C(NCCCO)c1cc2c([nH]c3ccccc32)c(-c2ccc(F)cc2)n1,inhibition,[10],22.4% (active)
Cn1c(Nc2cccc(Cl)c2)nc2ccccc21,inhibition,[10],4.71% (inactive)
CCOC(=O)N1CCC(c2cc(=O)n(-c3ccccc3)[nH]2)CC1,inhibition,[10],-0.34% (inactive)
Cc1nn(-c2ccccc2)c(C)c1NC(=O)COc1ccc(Cl)cc1Cl,inhibition,[10],5.05% (inactive)
same,inhibition,[15],-8.62% (inactive)
same,inhibition,[16],16.2% (inactive)
O=c1[nH]n(-c2ccc([N+](=O)[O-])cc2)c(=O)c2ccccc12,inhibition,[10],25.3% (active)
same,inhibition,[17],59.3% (active)
same,inhibition,[18],46% (active)
same,inhibition,[5],43.2% (active)
CCc1nnc(SCc2cccc(F)c2)nc1CC,inhibition,[10],-0.68% (inactive)
CCC(=O)Nc1sc(C(=O)Nc2ccccc2)c(C)c1C(=O)OC,inhibition,[1],4.86% (inactive)
same,activation,[8],9.78% (inactive)
same,activation,[9],0.28% (inactive)
Cc1ccc(C(=O)CSc2nc3ccccc3c(=O)n2N)o1,inhibition,[10],1.81% (inactive)
O=C(/C=C/c1cccs1)c1cc(Cl)ccc1OC(=O)N1CCOCC1,inhibition,[1],47.8% (active)
same,inhibition,[15],20.3% (inactive)
same,inhibition,[16],-4.35% (inactive)
COc1cc(SC#N)ccc1N=Cc1c(C)[nH]n(-c2ccc(C)cc2)c1=O,inhibition,[10],29.7% (active)
COc1cc(C(=O)NCc2ccc3c(c2)cc(C)n3C)cc(OC)c1OC,inhibition,[10],1.97% (inactive)
Cc1cc2c(cc1C)N(C(=O)CN1C(=O)c3ccccc3C1=O)C(C)(C)c1ssc(=S)c1-2,inhibition,[10],33.7% (active)
